# Among all 420,000 compounds or so, about 50,000 (12%) were called active. Entries that show only a call come without a potency. About 26% were inconclusive and are not listed. Only a selection was taken, and actives are over-represented in it overall. Unmarked numbers belong to inactive results. The call rests on the fitted dose curve; in most records, active means well fitted inhibition curve with a large enough effect; inconclusive means small, poorly fitted or top-dose-only effect; inactive means flat fitted curve, though single readings scatter.
# Assay: qHTS for Inhibitors of human tyrosyl-DNA phosphodiesterase 1 (TDP1): qHTS in cells in presence of CPT; further: nearly all actives have a fitted effect of over 55% in size
# Details: chicken DT40 Tdp1-/-;hTDP1 cells + 20 nM CPT, ATP luminescence, 48 h; series mostly up to 46.2 µM
# Procedure, shortened: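 Chicken DT40 Tdp1-/- cells stably complemented with human TDP1 were seeded at 400 cells/well in medium containing 20 nM camptothecin, exposed to pin-transferred compounds, and grown at 37 °C for at least 48 hr. Viability was read as ATP luminescence.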
# Potency means the concentration at half of the fitted maximal effect.
SMILES,Potency,"activity change, negative = growth inhibition"
CCOc1cc(C)ccc1OCc1nnc(SCC(=O)Nc2cccc(C(=O)O)c2)n1-c1ccccc1,inactive,
COc1ccc(OCCn2ccnc2C)cc1,inactive,
Cn1cccc1C(C#N)c1ccccc1C#N (stereo not drawn),inactive,
Oc1ccc(N2CCN(C(=S)NCc3ccccc3)CC2)cc1,11.6 µM (active),
Cc1nc([N+](=O)[O-])cn1CC(=O)Nc1ccc2c(c1)OCO2,inactive,
COc1cc(OC)c(C(=O)NNC(=O)c2ccc(NS(=O)(=O)c3cccs3)cc2)cc1OC,inactive,
COc1ccc(-c2[nH]ncc2CN(C)Cc2c(C)n[nH]c2C)c(OC)c1,inactive,
CC(=O)N1c2ccc(S(=O)(=O)N3CCCC(C(=O)Nc4cccc(F)c4)C3)cc2CC1C (stereo not drawn),11.6 µM (active),
CCc1ccnc(NC(=O)Nc2ccc(OCc3ccccc3)cc2)c1,inactive,
Cc1ccc(O)c(NC(=O)c2cc(-c3ccco3)on2)c1,inactive,
Cc1cc(C(=O)NC2CC(C)(C)Cc3c2cnn3-c2ccccc2)n[nH]1 (stereo not drawn),inactive,
COc1ccc(CC(=O)Nc2ccc(C(=O)NC(C)(C)C)cc2)cc1,inactive,
O=C(O)CCCC(=O)N1N=C(c2ccco2)CC1c1ccco1 (stereo not drawn),inactive,
Cc1ccc(S(=O)(=O)N(C)C)cc1NC(=O)CN1c2cccc3cccc(c23)S1(=O)=O,inactive,
NC(=O)c1ccc(Nc2ccc3c(c2)CCC3)c([N+](=O)[O-])c1,inactive,
COc1ccc(-c2cc(-c3ccccc3)nc3c2COc2ccc(Cl)cc2-3)cc1,inactive,
CC1(C(=O)NS(=O)(=O)c2cccc(OC(F)F)c2)CCN1C(=O)C1CC1 (stereo not drawn),inactive,
Cc1nn(C(=O)c2c(F)cccc2F)c(C)c1S(=O)(=O)N1CCOCC1,inactive,
CCOc1ccc(N(CC)C(=O)C2CCN(S(=O)(=O)c3cccc4nonc34)CC2)cc1,inactive,
CCCCN(CCCC)CCCNC(=O)CN1C(=O)COc2ccc(S(=O)(=O)N3CCC(C)CC3)cc21,18.4 µM (active),
O=c1oc2ccccc2c(NC2CCCCC2)c1NS(=O)(=O)c1ccc(Cl)cc1,inactive,
COc1ccc(OC)c(NC(=O)C2CCN(S(=O)(=O)c3ccc(C)cc3)CC2)c1,inactive,
Cn1c(=N)n(CC(O)c2ccccc2)c2ccccc21 (stereo not drawn),inactive,
C=CCC[C@H](Cc1ccc(F)cc1)C(=O)OC[C@@H](Cc1c[nH]c2ccccc12)NC(=O)[C@H](CC=C)CC(=O)N[C@H](CO)Cc1ccccc1,5.8 µM (active),
O=C(Nc1ccc(-c2ccc3nncn3n2)cc1)C1CCCCC1,inactive,
CCOC(=O)C1=C(C)Nc2nc3ccccc3n2C1c1cccs1 (stereo not drawn),inactive,

SMILES,Potency,"activity change, negative = growth inhibition"
CCC(C(=O)Nc1ccc(C(C)C)cc1)c1ccccc1 (stereo not drawn),inactive,
Cc1ccc(S(=O)(=O)N2CCCCC2)cc1NC(=O)c1cccnc1,inactive,
CN1CCN(S(=O)(=O)c2ccc(NC(=S)NC(=O)C3CC3)cc2)CC1,inactive,
CCN(CCCNC(=O)c1cc(Nc2ccc(OC)cc2)nc2ccccc12)c1cccc(C)c1,20.6 µM (active),
CCCC[C@H]1COCCS(=O)(=O)N1Cc1cccc(Cl)c1,inactive,
O=C(O)c1ccc(/C=N/NC(=O)c2ccc(Br)cc2)cc1,inactive,
COc1ccc(C(=O)OCC(=O)c2ccc(C)c(S(=O)(=O)N3CCOCC3)c2)cc1OC,18.4 µM (active),
CCc1ccccc1N1C(=O)C2C3CC(=O)C(c4ccccc43)C2C1=O (stereo not drawn),inactive,
CCc1nn(CC(=O)N2CCN(CC)CC2)c(=O)c2cccn12,inactive,
COc1cc(=O)n2c(c1C(=O)NC(C)c1ccco1)CCN(C(=O)c1cn3ccc(C)cc3n1)CC2 (stereo not drawn),inactive,
Cn1c(CCC(=O)Nc2ccccc2F)nnc1SCC(=O)Nc1ccccc1Cl,inactive,
C[C@@H]1NS(=O)(=O)c2cc(Cl)ccc2O[C@@H]1c1ccccc1,inactive,
CCOc1ccc(S(=O)(=O)N2CCCCC2)cc1NC(=O)CN1CCCC1c1cccs1 (stereo not drawn),3.66 µM (active),
C/C(=N\NC(=O)c1cc(-c2ccc(O)cc2)nc2ccccc12)c1cccnc1,20.6 µM (active),
CCn1c(SCc2cccc(C(=O)O)c2)nnc1-c1ccc(Cl)cc1,inactive,
CC(C)(C)c1ccc(C(=O)NCCn2c(N)c(C#N)c3nc4ccccc4nc32)cc1,23.1 µM (active),
COc1ccc(Cn2ccnc2SCC(=O)NCc2ccco2)cc1,inactive,
CCCCn1c(SCC(=O)N2CCC(C(=O)OCC)CC2)nc2cc(S(N)(=O)=O)ccc21,inactive,
COc1ccc(NC(=O)N2CCCC(C(=O)Nc3ccccc3OC)C2)cc1 (stereo not drawn),inactive,
CCN(C(=O)CN1CCN(Cc2ccccc2)CC1)c1c(N)n(Cc2ccccc2)c(=O)[nH]c1=O,11.6 µM (active),
Cc1ccc(C)c(NC(=S)NNC(=S)Nc2ccc(C(C)C)cc2)c1,inactive,
Cn1nccc1NC(=O)Nc1ccc(OC(F)(F)F)cc1,inactive,
COc1ccc(CC(=O)NC2CCSc3ccccc32)cc1OC (stereo not drawn),inactive,
O=C(NC1CCCCC1)c1ccc(CNc2c(N3CCOCC3)c(=O)c2=O)cc1,inactive,
C=CC1C(OC2OC(CO)C(O)C(O)C2O)OC=C(C(=O)OC)C1CC1CC(=O)CC(CC(=O)CCc2ccc(O)cc2)O1 (stereo not drawn),inactive,
O=C(COC(=O)CNC(=O)c1ccco1)Nc1ccc(F)cc1,inactive,

SMILES,Potency,"activity change, negative = growth inhibition"
CN(C)C(=O)c1cccn(Cc2cccc(C(F)(F)F)c2)c1=O,inactive,
Cc1cc(C)cc(CN2CCc3nnc(C(NS(C)(=O)=O)C(C)C)n3CC2)c1 (stereo not drawn),inactive,
COc1ccccc1C(=O)NC(=O)COC(=O)C1CC1,inactive,
COc1ccccc1-c1ccnc(-n2ncc(C(=O)NCCCN3CCOCC3)c2C)n1,,7.6% [at 9.04 µM]
Cc1cc(OC(C)C(=O)Nc2ccc(S(=O)(=O)Nc3onc(C)c3C)cc2)cc(C)c1Cl (stereo not drawn),inactive,
Cc1ccc(/C=N/NC(=O)CNC(=O)COc2ccccc2)o1,inactive,
CCCc1nn2c(=O)cc(COC(=O)c3ccc(NC(=O)COc4ccc(F)cc4)cc3)nc2s1,inactive,
Cc1ccc2c(c1)N(CC(=O)N1CCOCC1)C(=O)CO2,inactive,
NC(=O)C1CCN(C(=O)c2cc(S(=O)(=O)N3CCN(c4ccccc4)CC3)ccc2Cl)CC1,10.3 µM (active),
Cc1cc(C(=O)N/N=C\C(Br)=C\c2ccccc2)c(C)o1,8.2 µM (active),
CCOC(=O)COc1ccc([N+](=O)[O-])cc1,inactive,
Cc1ccc(C)c(NC2=NCC(=O)N2c2ccc3c(c2)OCCO3)c1,inactive,
O=C1NCC(Nc2ccccc2)C(=O)N1 (stereo not drawn),inactive,
CCc1ccccc1OCC(=O)Nc1nnc(C2CC2)s1,inactive,
O=C(OCCN1C(=O)c2ccccc2C1=O)Oc1ccccc1,inactive,
CCOc1ccc(CC(=O)NCCc2csc3nc(-c4ccccc4F)nn23)cc1,inactive,
CCSc1sc(CC)cc1C=O,inactive,
Cc1cc(NC(=O)CCS(=O)(=O)c2ccc(F)cc2)no1,inactive,
CCC(C(=O)OC)n1cnc2c(oc3ccccc32)c1=O (stereo not drawn),inactive,
Cc1cccc(C)c1NC(=O)C(c1cccc(F)c1)N1CCN(C)CC1 (stereo not drawn),inactive,
COC(=O)C[C@@H]1C=C[C@@H](NC(=O)c2ccc3c(c2)OCO3)[C@@H](CO)O1,inactive,
CCC(C(=O)NC1CCCC1)N(C(=O)Cn1nnc(-c2ccc(C)o2)n1)c1ccc(OC)c(OC)c1 (stereo not drawn),inactive,
O=C(O)c1cc([N+](=O)[O-])c(Nc2cccc3ccccc23)c([N+](=O)[O-])c1,inactive,
CCS(=O)(=O)c1ccc(C(=O)NC)c(Cl)c1Cl,inactive,
COC(=O)COc1ccc(C2NC(=O)NC(C)=C2C(=O)NCc2ccccc2)cc1OC (stereo not drawn),inactive,
CC(=O)Nc1cccc(Nc2nc(-c3cccs3)nc3ccccc23)c1,16.4 µM (active),

SMILES,Potency,"activity change, negative = growth inhibition"
CSc1ccc(CN(C)CC(=O)NCc2ccc(F)cc2)cc1,inactive,
O=CNc1cc(-c2ccc(C(=O)N3CCOCC3)cc2)cn2c(-c3ccc(F)cc3)cnc12,20.6 µM (active),
O=C(Cn1c(-c2cncs2)nc2ccccc21)NC1CCCC1,inactive,
O=C(OCCOCn1cc(Br)c(=O)[nH]c1=O)c1ccccc1,inactive,
Cc1ccc2nc(COc3ccc(NC(=O)COc4ccccc4F)cc3)cc(=O)n2c1,inactive,
CCOC(=O)c1c(NC(=O)C2(C)Cc3ccccc3C(=O)O2)sc2c1CCCC2 (stereo not drawn),18.4 µM (active),
O=C(CN1C(=O)C2C3C=CC(C3)C2C1=O)NCC1COc2ccccc2O1 (stereo not drawn),inactive,
CCOC(=O)CSc1nnc(-c2ccco2)n1C,inactive,
CCC/C=C(\CCC)C(NC(=O)Cc1ccccc1)c1ccc(C(=O)OC)cc1 (stereo not drawn),18.4 µM (active),
Cc1cc(Nc2cccc(C(F)(F)F)c2)nc2ccc(NC(=O)c3ccc(=O)[nH]c3)cc12,16.4 µM (active),
COc1cc(CNCc2ccc3c(c2)OCO3)c([N+](=O)[O-])cc1OC,inactive,
CC(C(=O)O)c1ccc(C2CCCCC2)c2ccccc12 (stereo not drawn),inactive,
Cc1cc(NC(=O)CSc2nc(C(C)C)nc3sc4c(c23)CCC(C)C4)no1 (stereo not drawn),18.4 µM (active),
COc1cc2c(cc1OC)C(c1ccc(C)o1)CC(=O)N2 (stereo not drawn),inactive,
Cc1cc(C)cc(OCC(=O)NC(C)c2ccccc2)c1 (stereo not drawn),inactive,
CCC(CO)Oc1cc(NC(=O)c2ccc(Cl)cc2)c2ncn(C(C)C)c2c1 (stereo not drawn),inactive,
Cc1ccc(S(=O)(=O)n2oc(=O)c(C3CCCCC3)c2N)cc1,inactive,
O=C(CC12CC3CC(CC(C3)C1)C2)Nc1ccc2c(c1)COC2=O,13 µM (active),
COC(=O)c1ccc(N2CCOCC2)c(NC(=O)c2ccc3c(c2)OCCO3)c1,inactive,
Fc1cccc(-n2ncc3c2ncn2nc(-c4ccccc4Cl)nc32)c1,inactive,
COc1ccc(S(=O)(=O)N2CCN(C(=O)c3cc(C)oc3C)CC2)cc1,inactive,
COC(=O)C1=C(C)N(C)C(=S)NC1c1cc(OC)ccc1OC (stereo not drawn),inactive,
Nc1cccc(CCc2nc3ccccc3[nH]2)c1,inactive,
COc1ccc(-c2onc(C)c2C)cc1S(=O)(=O)NCCc1ccccc1,20.6 µM (active),
C=CCSc1nnc(NC(=O)c2ccc(NC(C)=O)cc2)s1,inactive,
